Sampled rows, rich in hits. Any-hit rate of the full collection: about 3.5%.
Pf apPOL inh = Pf-apPOL DNA polymerase inhibition. inhibition, % at 10 µM. actives 0.25% (n = 210,000). Recombinant Pf-apPOL, molecular beacon fluorescence, 1.5 h
mHTT-CaM PPI inh = disrupts binding of mutant huntingtin to calmodulin; P42858; AlphaScreen His-mHTT/GST-CaM binding, luminescence; inhibition, % at 15 µM; actives 3.6% (n = 190,000); AID 1671202;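 note: 0% = both proteins with DMSO and 100% = one protein alone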
Active calls of the source: *; · = no result shown. Cut-off read from the data, not from the text of the source: active = inhibition above about 50%; inactive = the rest.

SMILES	Pf apPOL inh	mHTT-CaM PPI inh
Cn1c(CC(=O)O)c(Sc2ccccc2)c2ccccc21	26	-1
CCC(=O)Nc1nc(C)c(-c2csc(Nc3ccccc3OC)n2)s1	28	41
Cc1ccc(NC(=O)CSc2nc3n(n2)C(=O)C(=O)N3)cc1	94*	3
CNC(=O)N1CCCC(c2cccc(C(=O)NCc3ccc(F)cc3)c2)C1 (centres undefined)	1	-2
CCCN(C)C(=O)c1cc2cn(C(C)C)cc2s1	-4	10
CN1CCN(C(=O)c2csc(COc3ccccc3Cl)n2)CC1	-6	6
CCOc1cc(-c2ccc(OCc3ccccc3)c(OC)c2)cc(=O)c2c(C)oc(C)c12	-3	70*
CC(C)C[C@@H](COCc1ccc(F)cc1)N1CCN(C(=O)c2cccc(C(F)(F)F)c2)CCC1=O	-5	60*
CCOc1ccc2c(=O)c(-c3ccc(Br)cc3)coc2c1	-1	-2
Cc1ccc(C)c(C2=NN(C(=O)CN3CCOCC3)C(c3ccccc3F)C2)c1 (centres undefined)	-2	62*
CCOc1cccc(/C=C2\C(=O)Nc3ccc(Br)cc32)c1O	-12	58*
CN(C)C(=O)c1ccc2c(c1)CCN2C(=O)C1CCC1	0	0
COc1ccc(Cl)cc1NC(=O)Nc1ccc2nc(C)cc(OC)c2c1	85*	97*
CC(C)(C)N=C1Nc2ccccc2NC12CCCN(C(=O)Nc1ccc3c(c1)OCCO3)C2 (centres undefined)	1	94*
Nc1cc(Oc2ccc(O)c(N)c2)ccc1O	3	90*
N#Cc1cnc2ccc(F)cc2c1N1CCC(C(=O)Nc2ccccc2)CC1	0	-7
O=C(CCc1ccccc1)Nc1ccc(NC(=O)c2ccc([N+](=O)[O-])cc2)cc1	-6	-5
Cc1ccc2c(c1)N(c1ccc(F)cc1)C=C(C#N)S2(=O)=O	-2	-7
CCn1c(=O)c2cc(C(=O)Nc3cccc(C(F)(F)F)c3)nn2c2ccccc21	-8	34
Cn1nc(C(=O)NCc2ccccc2)c2c1CCN(C(=O)c1ccccc1F)C2	-5	53*
Cn1c(C(=O)N2CCN(c3ccccc3)CC2)cc2c1CCN(Cc1cccc(F)c1)C2	-7	66*
O=S(=O)(NCc1cccnc1)c1ccc2nc(-c3ccccc3)[nH]c2c1	9	9
O=c1nc(/C=C/c2ccc(-c3ccccc3[N+](=O)[O-])o2)cc(C(F)(F)F)[nH]1	1	90*
O=C(Nc1nnc2ccccn12)c1cc(F)cc(F)c1	-11	82*
O=C(Nc1ccc(F)c(F)c1)c1ccc(F)c(S(=O)(=O)NCc2ccco2)c1	-21	0
SMILES	Pf apPOL inh	mHTT-CaM PPI inh
CN(C)c1ccc(C2C(N3C(=O)c4ccccc4C3=O)C(=O)N2c2ccc(Cl)cc2)cc1 (centres undefined)	4	8
CCCNC(=O)C(C)C1CCN(S(=O)(=O)c2ccc(Br)s2)CC1 (centres undefined)	-1	-10
COc1cc(OC)cc(C(=O)N2CCN(C(=O)c3ccc(-c4ccccc4)cc3)CC2)c1	-4	11
O=c1oc(-c2ccc([N+](=O)[O-])cc2Cl)nc2cc(Cl)ccc12	2	-6
O=C(NCc1cccs1)N1CCC(Oc2nc3c(F)cccc3s2)CC1	-110	-6
COc1ccc(OC)c(Nc2ncc3c(n2)CCN(Cc2cccc(C)c2)C3)c1	-3	64*
Cc1noc(C)c1NC(=O)Nc1ccc(N(C)C)cc1	4	·
CC1(C)CC(=O)C2=C(C1)c1c(ccc3ncccc13)NC2c1ccc(Cl)cc1 (centres undefined)	58*	18
Cc1cccc(N2C(N)=C(C#N)C(c3cccs3)C3=C2CC(C)(C)CC3=O)c1 (centres undefined)	-4	33
Cc1ccc(C)c(S(=O)(=O)N=C2C=CC(=O)c3ccccc32)c1	-3	96*
O=C1Nc2ccc(Cl)cc2/C1=C/c1ccc(Cl)cc1	1	35
O=C(c1cc(F)ccc1Cl)N1CCCN(C2CCN(CC3CC3)C2=O)CC1 (centres undefined)	-4	18
COc1cc(C=C2Oc3c(ccc4c3CN(CCN3CCOCC3)CO4)C2=O)cc(OC)c1OC	-36	89*
CC1CCN(CCCNc2ccc(-c3nc(-c4ccc(F)cc4)no3)cn2)CC1	-4	35
FC(F)C(F)(F)C1=CC(c2ccccc2)=NCCN1	-3	-2
COc1ccccc1Nc1nc(-c2sc(C)nc2C)cs1	5	-6
COc1ccc(S(=O)(=O)N=C2C=C(Nc3cccc(C)c3)C(=O)c3ccccc32)cc1	-16	91*
CC1C(=O)N(c2ccc(F)c(Cl)c2)CCN1C(=O)CCc1ccccc1 (centres undefined)	-4	14
Cc1cccc(C(=O)N2N=C(c3ccc(Cl)cc3)CC2(O)C(F)(F)F)c1 (centres undefined)	-7	89*
CC(C(=O)NCc1ccccn1)N1CCN(c2ccccc2Cl)CC1 (centres undefined)	-24	75*
CCOc1ccc(C2C(C(=O)Nc3ccc(C)cc3C)=C(C)Nc3ncnn32)cc1OC (centres undefined)	0	6
O=C(NCCOc1ccc(F)cc1)c1ccc(S(=O)(=O)N2CCCC2)cc1	-102	-5
CCOc1cc(CN2CCN(Cc3ccccc3[N+](=O)[O-])CC2)ccc1OC	6	9
c1ccc(-c2nc(-c3cccnc3)[nH]c2-c2ccccc2)cc1	-3	·
CCOC(=O)Cc1csc(NC(=O)CSc2ccccn2)n1	0	·
SMILES	Pf apPOL inh	mHTT-CaM PPI inh
CC1CN(CC(O)COC2CCCCC2)CC(C)O1 (centres undefined)	-4	-6
COc1ccccc1NC(=O)CC1COc2ccccc2NC1=O (centres undefined)	0	-4
NC(=O)C1CCN(C(=O)Cc2cc(-c3ccco3)on2)CC1	73*	-3
CC1=C(c2ccc(Cl)cc2)NN=C(N=Cc2ccco2)S1	0	17
COCCn1c(CC2CCN(S(=O)(=O)c3cccc(C)c3)C2)nc2cccnc21 (centres undefined)	0	7
COc1ccccc1C1=NN(C(=O)CN2CCOCC2)C(c2ccc(C)cc2)C1 (centres undefined)	-2	38
O=C(COc1ccccc1Br)Nc1ccc(Cl)c(C(F)(F)F)c1	71*	-3
O=S(=O)(NCCCN1CCN(c2ccccc2)CC1)c1cccc(F)c1	1	-7
CN(C)/C=C/c1c(C=O)c2cc([N+](=O)[O-])ccc2n1C	-7	100*
O=C(Cc1csc(NC(=O)c2cnccn2)n1)NCCOc1ccc(F)cc1	-4	-2
CN1CCN(C(=O)c2cnc(-c3ccccc3)nc2N2CCSCC2)CC1	-10	97*
O=C(Nc1ccc(Br)cc1)c1ccc(F)c(S(=O)(=O)NCCc2ccccc2)c1	2	23
CCN1c2cc(C)ccc2-n2cccc2C12CCN(C(=O)Nc1ccc(F)cc1)CC2	-8	48
COc1cccc2c1NC(c1ccc(F)cc1)C1CC=CC21 (centres undefined)	-2	79*
COc1cc(O)c(C(CCN2CCN(c3ccccc3)CC2)c2ccc(N(C)C)cc2)c(OC)c1 (centres undefined)	-2	97*

From PubChem BioAssay
